Bioassay records: PubChem BioAssay, Sanford-Burnham Center for Chemical Genomics
Sampled rows, rich in hits. Any-hit rate of the full collection: about 2.6%.
eIF4H FP inh – inhibitors of RNA binding by human eIF4H | Q15056 | eIF4H fluorescence polarization binding assay | inhibition, % at 35 µM | actives 0.94% (n = 290,000) | AID 2012;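 note: calls also rest on retests at 20 µM and on dose response follow-up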
MLLE-PAM2 inh – blocks PAM2 peptide binding to the PABP1 MLLE domain. P11940. GST-MLLE / FITC-PAM2 fluorescence polarization. inhibition, % at 20 µM. actives 0.36% (n = 360,000). AID 588489; in the data active = inhibition above about 35%, passing the limit was not always enough;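 note: plate controls were DMSO wells with GST-MLLE for no effect and wells lacking GST-MLLE protein for full effect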
A3G deaminase – inhibitors of human APOBEC3G DNA deaminase; actives 0.28% (n = 330,000); AID 493012; recombinant A3G, ssDNA deamination FAM/TAMRA fluorescence; inhibition, % at 20 µM; Q9HC16;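 active = inhibition of at least 40% at 20 µM, with no more than 30% in the related APOBEC3A deaminase screen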;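 note: plate controls were DMSO wells with A3G for no effect and wells lacking A3G enzyme for full effect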
PHOSPHO1 block – inhibitors of human PHOSPHO1 phosphatase. Q8TCT1. recombinant PHOSPHO1, absorbance phosphatase assay. inhibition, % at 13.3 µM. actives 1.1% (n = 290,000). AID 1565; in the data active = inhibition above about 60%
Target sequence (Q8TCT1 whole entry, looked up): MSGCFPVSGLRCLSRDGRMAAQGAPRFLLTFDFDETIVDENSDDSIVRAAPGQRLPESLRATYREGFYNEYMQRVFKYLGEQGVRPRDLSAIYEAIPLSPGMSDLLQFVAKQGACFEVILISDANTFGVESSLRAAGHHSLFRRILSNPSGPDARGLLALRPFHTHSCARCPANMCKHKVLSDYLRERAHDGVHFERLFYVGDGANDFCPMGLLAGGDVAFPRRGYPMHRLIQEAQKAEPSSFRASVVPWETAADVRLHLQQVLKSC
APOBEC3A inh – human APOBEC3A DNA deaminase inhibition; P31941; recombinant A3A, FAM/TAMRA ssDNA deamination fluorescence; inhibition, % at 20 µM; actives 0.41% (n = 330,000); AID 493011;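 active = at least 40% inhibition at 20 µM here, with at most 30% in a related deaminase screen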;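 note: plate controls were A3A with DMSO for no effect and wells lacking A3A enzyme for full effect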
Target sequence (P31941 whole entry, looked up): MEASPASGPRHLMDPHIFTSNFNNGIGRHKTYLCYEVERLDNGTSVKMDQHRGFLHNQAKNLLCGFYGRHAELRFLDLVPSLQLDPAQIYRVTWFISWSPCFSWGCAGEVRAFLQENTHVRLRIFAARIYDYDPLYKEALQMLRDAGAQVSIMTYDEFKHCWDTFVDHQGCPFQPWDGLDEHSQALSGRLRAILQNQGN
PABP FP inh – blocks human PABP binding to poly(A) RNA; actives 1% (n = 290,000); P11940; calls only at 35 µM; fluorescence polarization;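 note: calls also rest on retests at 20 µM and on dose response follow-up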
A3A conf – APOBEC3A (human) deaminase inhibition, confirmed; shares compounds with APOBEC3A inh; recombinant A3A, ssDNA deaminase UDG fluorescence assay; inhibition, % at 20 µM; actives 63% (n = 1,400); AID 493151;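 active = inhibition reaching a set limit, 80% of the first screen's cutoff, at 20 µM in any replicate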;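 note: plate controls were DMSO wells with A3A for no effect and wells lacking A3A enzyme for full effect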
UDG A3A counter – inhibits UDG, flagging false APOBEC3A inhibitors; shares compounds with APOBEC3A inh; UDG counterscreen, FAM/TAMRA uracil oligo fluorescence; inhibition, % at 20 µM; 1,000 tested, under 10 active; AID 504714
An asterisk follows results filed as active; i = inactive; . = no result shown; + = active, no number. Unless noted, the rule behind the calls is not given here.

SMILES	eIF4H FP inh	MLLE-PAM2 inh	A3G deaminase	PHOSPHO1 block	APOBEC3A inh	PABP FP inh	A3A conf	UDG A3A counter
O=C(CSc1ccccn1)N1CCc2ccccc21	0.2	-62.3	5.7	-77.9	66.2*	i	22.9	.
Oc1ccc(Cl)cc1CNCC1CCCCC1	.	0.4	-4.2	.	-3.7	.	.	.
CCOc1ccc(OCCCC(=O)N2CCN(S(=O)(=O)c3ccc(Cl)cc3)CC2)cc1	.	-134.1	15.3	.	70.4*	.	76.6*	-1.9
O=c1[nH]c(=O)n(CCc2ccc(F)cc2)c(O)c1C=NCc1ccc2c(c1)OCO2	8.3	-18.5	19.6	7.0	68.3*	i	1.5	.
C/C=C(/C)C(=O)Nc1cccc(C2=NOC3(C2)C[C@@H](C(N)=O)N(C(=O)CC(c2ccccc2)c2ccccc2)C3)c1 (some centres undefined)	-1.8	-10.6	-11.5	35.3	1.1	i	.	.
N#C/C(=C(/O)COC(=O)c1ccc(Cl)c(S(=O)(=O)N2CCOCC2)c1)c1nc2ccccc2[nH]1	6.7	-11.1	2.5	-7.9	3.7	i	.	.
O=C(COc1ccccc1Cl)N1CCN(c2ccccn2)CC1	.	-81.2	6.5	.	41.7*	.	1.8	.
O=C(N/N=C/c1cc(Br)cc(Cl)c1O)c1ccc2c(c1)OCO2	.	-37.5	-6.1	.	0.7	.	.	.
CCOC(=O)c1sc(NC(=O)c2cc3c(C)nn(-c4ccccc4)c3s2)nc1C	1.4	.	.	6.2	.	i	.	.
Cc1cc(/C=N/NC(=O)c2cccc(N(C)C)c2)c(C)n1-c1cc(C(=O)O)cc(C(=O)O)c1	77.9	7.9	25.2	-1.1	66.4*	i	65.5*	0.7
COc1ccc(CN(C(=O)c2ccco2)C2CCS(=O)(=O)C2)cc1 (centres undefined)	-9.6	-4.7	-8.2	46.5	72.1*	i	-6.4	1.7
CC1=NOC(=O)/C1=C\c1ccc(-c2ccc(Br)cc2C(=O)O)o1	-1.1	-122.2	16.1	-67.3	53.4*	i	+	4.7
COC(=O)c1ccc(NCC(=O)Nc2cc(C)cc(C)c2)cc1	-6.5	-54.6	18.3	-11.8	50.1*	i	1.4	.
COc1cc(OC)c(C(=O)Nc2cc(S(=O)(=O)N3CCOCC3)ccc2N2CCN(C)CC2)cc1OC	.	-5.0	.	.	.	.	.	.
CC(CCc1ccccc1)NC(=O)COC(=O)CC1CC2CCC1C2 (centres undefined)	-8.6	-5.6	-2.8	-18.9	121.2*	i	-6.0	-3.2
COc1ccc(NC(=O)Cc2cccs2)c(OC)c1	2.2	-9.7	-0.8	-33.3	-1.4	i	.	.
CC(C)c1ccc(C2(C)NC(=O)N(CC(=O)N3CCN(C(=O)c4cccs4)CC3)C2=O)cc1 (centres undefined)	.	2.4	-3.9	.	48.1*	.	6.0	1.5
Oc1c(Cl)cc(Cl)cc1Sc1cc(Cl)cc(Cl)c1O	74.1*	.	-1.4	20.7	0.8	+	.	.
CCN(CC)C(=O)c1ccccc1NC(=O)CN1C(=O)c2ccccc2C1=O	-3.3	-1.2	-2.2	32.8	3.1	i	.	.
O=C(CSc1ccc(-c2ccncc2)nn1)N1CCCCC1	1.6	-0.2	-2.1	-20.0	101.6*	i	3.6	5.5
COc1cccc(CC2(CO)CCCN(Cc3ccc(C)s3)C2)c1 (centres undefined)	-6.1	5.2	-6.1	38.8	0.8	i	.	.
COc1ccc(NC(=O)CCN2CCN(S(=O)(=O)c3ccc(C(C)C)cc3)CC2)cc1	-4.9	14.5	9.7	7.1	5.0	i	.	.
CC(C)CN(C(=O)COC(=O)c1cc2c(s1)CCC2)C1CCS(=O)(=O)C1 (centres undefined)	86.5*	0.7	18.3	3.4	45.0*	+	44.4*	.
N#Cc1c(SCC(=O)Nc2ccc(C(F)(F)F)cc2)sc2c(O)cc(=O)[nH]c12	16.0	-12.0	-3.4	10.3	1.8	i	.	.
CCOc1cc(C(=O)N=c2sccn2C)cc(Br)c1OC	-13.5	-11.6	-6.8	16.2	2.0	i	.	.
Cc1ccccc1NC(=S)Nn1cnnc1	-7.9	14.3	5.1	9.0	-1.6	i	.	.
CCOc1ccc(NC(=S)N=Nc2c(O)[nH]c3ccccc23)cc1	8.9	37.8*	-3.9	0.3	-1.3	i	.	.
